Experimental data: ChEMBL document CHEMBL1961873, “Compounds: GSK PKIS; Assays: Nanosyn kinase panel” (2012)

Assays:
[1] = target: Serine/threonine-protein kinase MARK2 (Homo sapiens) (UniProt Q7KZI7); details: at 1 µM
[2] = target: PAS domain-containing serine/threonine-protein kinase (Homo sapiens) (UniProt Q96RG2); details: at 0.1 µM
[3] = target: PAS domain-containing serine/threonine-protein kinase (Homo sapiens) (UniProt Q96RG2); details: at 1 µM
[4] = target: Phosphorylase b kinase gamma catalytic chain, skeletal muscle/heart isoform (Homo sapiens) (UniProt Q16816); details: at 0.1 µM
Phosphorylase b kinase gamma catalytic chain, skeletal muscle/heart isoform (Homo sapiens), sequence (Q16816 whole entry, looked up, canonical isoform): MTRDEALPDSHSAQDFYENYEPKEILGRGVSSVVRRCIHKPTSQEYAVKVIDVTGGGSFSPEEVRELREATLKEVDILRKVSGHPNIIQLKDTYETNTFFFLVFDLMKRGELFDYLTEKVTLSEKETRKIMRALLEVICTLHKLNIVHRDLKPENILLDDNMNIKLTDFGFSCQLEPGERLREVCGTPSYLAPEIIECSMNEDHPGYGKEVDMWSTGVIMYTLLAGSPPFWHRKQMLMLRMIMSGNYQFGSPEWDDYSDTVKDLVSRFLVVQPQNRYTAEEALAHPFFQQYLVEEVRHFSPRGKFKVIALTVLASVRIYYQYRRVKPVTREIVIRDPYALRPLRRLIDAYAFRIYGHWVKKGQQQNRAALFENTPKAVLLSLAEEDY

[5] = target: Phosphorylase b kinase gamma catalytic chain, skeletal muscle/heart isoform (Homo sapiens) (UniProt Q16816); details: at 1 µM
[6] = target: T1, Phosphorylase b kinase gamma catalytic chain, liver/testis isoform (Homo sapiens) (UniProt P15735); details: at 0.1 µM
T1 sequence (whole entry): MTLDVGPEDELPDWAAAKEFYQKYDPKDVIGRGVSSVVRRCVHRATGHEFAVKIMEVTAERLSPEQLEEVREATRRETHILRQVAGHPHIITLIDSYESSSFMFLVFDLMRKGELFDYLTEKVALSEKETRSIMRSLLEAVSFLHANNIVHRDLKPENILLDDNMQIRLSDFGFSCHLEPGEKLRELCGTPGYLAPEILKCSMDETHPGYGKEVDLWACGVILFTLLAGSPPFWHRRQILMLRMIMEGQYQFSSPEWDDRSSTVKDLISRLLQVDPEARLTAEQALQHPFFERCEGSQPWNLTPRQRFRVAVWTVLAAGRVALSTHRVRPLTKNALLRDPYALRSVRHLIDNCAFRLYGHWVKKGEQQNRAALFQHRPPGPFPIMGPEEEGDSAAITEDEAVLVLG

[7] = target: T1, Phosphorylase b kinase gamma catalytic chain, liver/testis isoform (Homo sapiens); details: at 1 µM
[8] = target: Serine/threonine-protein kinase pim-1 (Homo sapiens) (UniProt P11309); details: at 0.1 µM
[9] = target: Serine/threonine-protein kinase pim-1 (Homo sapiens) (UniProt P11309); details: at 1 µM
[10] = target: Serine/threonine-protein kinase pim-2 (Homo sapiens) (UniProt Q9P1W9); details: at 0.1 µM
Serine/threonine-protein kinase pim-2 (Homo sapiens), sequence (Q9P1W9 whole entry, looked up): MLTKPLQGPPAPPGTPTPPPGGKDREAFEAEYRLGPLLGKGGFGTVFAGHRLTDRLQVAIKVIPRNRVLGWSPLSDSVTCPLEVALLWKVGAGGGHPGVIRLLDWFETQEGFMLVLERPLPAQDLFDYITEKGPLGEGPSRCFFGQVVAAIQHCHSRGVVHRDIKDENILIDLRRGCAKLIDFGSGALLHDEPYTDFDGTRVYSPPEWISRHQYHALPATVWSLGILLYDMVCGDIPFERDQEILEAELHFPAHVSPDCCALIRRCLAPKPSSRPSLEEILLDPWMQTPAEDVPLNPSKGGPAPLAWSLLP

[11] = target: Serine/threonine-protein kinase pim-2 (Homo sapiens) (UniProt Q9P1W9); details: at 1 µM
[12] = target: Serine/threonine-protein kinase pim-3 (Homo sapiens) (UniProt Q86V86); details: at 0.1 µM
[13] = target: Serine/threonine-protein kinase pim-3 (Homo sapiens) (UniProt Q86V86); details: at 1 µM
[14] = target: T2, MAP kinase-activated protein kinase 5 (Homo sapiens) (UniProt Q8IW41); details: at 0.1 µM
T2 sequence (whole entry): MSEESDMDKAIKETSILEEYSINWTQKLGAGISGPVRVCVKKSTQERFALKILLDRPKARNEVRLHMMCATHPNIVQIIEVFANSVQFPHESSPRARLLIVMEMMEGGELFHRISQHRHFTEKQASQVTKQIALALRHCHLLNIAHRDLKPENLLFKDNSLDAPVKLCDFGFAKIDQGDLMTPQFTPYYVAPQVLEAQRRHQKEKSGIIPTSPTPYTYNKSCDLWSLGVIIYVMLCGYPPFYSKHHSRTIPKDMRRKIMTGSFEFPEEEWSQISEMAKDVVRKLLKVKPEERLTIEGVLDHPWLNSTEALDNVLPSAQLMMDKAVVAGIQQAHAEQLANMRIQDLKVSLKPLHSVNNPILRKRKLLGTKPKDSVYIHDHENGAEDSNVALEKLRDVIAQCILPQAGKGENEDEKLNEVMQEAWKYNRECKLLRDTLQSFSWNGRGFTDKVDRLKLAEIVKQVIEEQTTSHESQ

[15] = target: T2, MAP kinase-activated protein kinase 5 (Homo sapiens); details: at 1 µM
[16] = target: Serine/threonine-protein kinase SIK1 (Homo sapiens) (UniProt P57059); details: at 1 µM
Serine/threonine-protein kinase SIK1 (Homo sapiens), sequence (P57059 whole entry): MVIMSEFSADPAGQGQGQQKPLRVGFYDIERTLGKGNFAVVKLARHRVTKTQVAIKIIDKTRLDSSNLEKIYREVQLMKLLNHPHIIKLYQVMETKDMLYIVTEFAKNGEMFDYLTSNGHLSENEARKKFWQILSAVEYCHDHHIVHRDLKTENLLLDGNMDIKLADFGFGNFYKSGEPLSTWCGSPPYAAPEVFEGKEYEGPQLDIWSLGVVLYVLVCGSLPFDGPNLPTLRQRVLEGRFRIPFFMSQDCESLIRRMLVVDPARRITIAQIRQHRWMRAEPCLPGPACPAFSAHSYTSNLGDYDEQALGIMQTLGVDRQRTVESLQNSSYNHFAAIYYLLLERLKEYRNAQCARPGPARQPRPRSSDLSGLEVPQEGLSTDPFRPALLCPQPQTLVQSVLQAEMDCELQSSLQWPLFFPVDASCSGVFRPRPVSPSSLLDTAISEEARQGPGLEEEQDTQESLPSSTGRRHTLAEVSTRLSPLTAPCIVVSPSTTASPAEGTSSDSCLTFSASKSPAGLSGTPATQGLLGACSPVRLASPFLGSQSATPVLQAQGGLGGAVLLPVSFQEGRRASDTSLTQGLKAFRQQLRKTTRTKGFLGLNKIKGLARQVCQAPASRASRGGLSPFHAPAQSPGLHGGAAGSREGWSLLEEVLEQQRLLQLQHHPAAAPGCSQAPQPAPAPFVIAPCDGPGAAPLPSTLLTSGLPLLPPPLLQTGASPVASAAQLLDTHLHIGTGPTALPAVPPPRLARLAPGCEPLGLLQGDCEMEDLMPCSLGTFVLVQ

[17] = target: Serine/threonine-protein kinase SIK2 (Homo sapiens) (UniProt Q9H0K1); details: at 0.1 µM
Serine/threonine-protein kinase SIK2 (Homo sapiens), sequence (Q9H0K1 whole entry, looked up): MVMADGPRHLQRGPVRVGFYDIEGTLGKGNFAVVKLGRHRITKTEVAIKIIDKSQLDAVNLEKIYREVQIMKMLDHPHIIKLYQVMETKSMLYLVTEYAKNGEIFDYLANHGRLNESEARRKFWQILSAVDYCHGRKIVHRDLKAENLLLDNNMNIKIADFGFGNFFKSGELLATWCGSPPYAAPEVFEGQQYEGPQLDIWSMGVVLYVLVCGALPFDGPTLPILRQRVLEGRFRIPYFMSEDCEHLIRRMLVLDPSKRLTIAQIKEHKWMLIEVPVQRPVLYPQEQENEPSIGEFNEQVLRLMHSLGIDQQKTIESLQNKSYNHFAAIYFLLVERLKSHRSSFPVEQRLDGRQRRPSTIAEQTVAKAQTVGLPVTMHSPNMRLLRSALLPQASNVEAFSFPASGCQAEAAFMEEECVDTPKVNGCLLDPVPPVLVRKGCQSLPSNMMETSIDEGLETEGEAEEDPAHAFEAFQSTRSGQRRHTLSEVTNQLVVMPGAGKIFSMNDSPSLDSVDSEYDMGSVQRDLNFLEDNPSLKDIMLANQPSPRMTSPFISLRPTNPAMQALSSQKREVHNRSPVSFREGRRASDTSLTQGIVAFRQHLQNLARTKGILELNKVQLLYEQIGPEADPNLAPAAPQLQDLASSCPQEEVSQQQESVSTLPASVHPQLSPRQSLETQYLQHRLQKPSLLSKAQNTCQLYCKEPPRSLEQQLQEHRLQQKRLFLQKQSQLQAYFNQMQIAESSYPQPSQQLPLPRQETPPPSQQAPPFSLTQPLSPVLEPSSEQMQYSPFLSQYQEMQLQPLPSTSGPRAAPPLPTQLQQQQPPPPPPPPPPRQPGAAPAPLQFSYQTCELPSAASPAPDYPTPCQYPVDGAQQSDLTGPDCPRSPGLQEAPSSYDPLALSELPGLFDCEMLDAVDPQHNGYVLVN

[18] = target: T3, Serine/threonine-protein kinase TBK1 (Homo sapiens) (UniProt Q9UHD2); details: at 0.1 µM;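 further: values are the mean TBK1 inhibition, taken from the GSK PKIS screening data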
T3 sequence (whole entry): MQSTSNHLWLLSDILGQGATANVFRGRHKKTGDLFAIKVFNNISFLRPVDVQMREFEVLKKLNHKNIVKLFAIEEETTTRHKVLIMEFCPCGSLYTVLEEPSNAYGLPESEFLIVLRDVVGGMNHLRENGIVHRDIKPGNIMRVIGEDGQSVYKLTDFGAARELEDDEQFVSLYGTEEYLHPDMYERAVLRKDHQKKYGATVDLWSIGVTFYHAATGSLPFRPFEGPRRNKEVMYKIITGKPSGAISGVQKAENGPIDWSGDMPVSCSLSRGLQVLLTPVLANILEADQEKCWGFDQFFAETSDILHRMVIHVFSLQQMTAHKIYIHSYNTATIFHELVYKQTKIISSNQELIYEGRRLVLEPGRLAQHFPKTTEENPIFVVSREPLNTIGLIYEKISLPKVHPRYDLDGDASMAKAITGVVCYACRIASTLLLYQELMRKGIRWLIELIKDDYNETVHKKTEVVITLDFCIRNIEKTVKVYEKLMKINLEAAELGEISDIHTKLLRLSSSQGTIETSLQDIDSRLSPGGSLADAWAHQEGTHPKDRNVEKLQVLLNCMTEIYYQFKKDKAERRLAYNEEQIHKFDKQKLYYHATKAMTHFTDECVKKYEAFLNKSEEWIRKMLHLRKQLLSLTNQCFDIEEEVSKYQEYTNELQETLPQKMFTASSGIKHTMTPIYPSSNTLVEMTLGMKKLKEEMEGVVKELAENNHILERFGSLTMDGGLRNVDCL

[19] = target: Serine/threonine-protein kinase SIK1 (Homo sapiens) (UniProt P57059); details: at 0.1 µM
[20] = target: Serine/threonine-protein kinase SIK2 (Homo sapiens) (UniProt Q9H0K1); details: at 1 µM

PAS domain-containing serine/threonine-protein kinase (Homo sapiens), sequence (Q96RG2 whole entry, the tested form may be a part, canonical isoform): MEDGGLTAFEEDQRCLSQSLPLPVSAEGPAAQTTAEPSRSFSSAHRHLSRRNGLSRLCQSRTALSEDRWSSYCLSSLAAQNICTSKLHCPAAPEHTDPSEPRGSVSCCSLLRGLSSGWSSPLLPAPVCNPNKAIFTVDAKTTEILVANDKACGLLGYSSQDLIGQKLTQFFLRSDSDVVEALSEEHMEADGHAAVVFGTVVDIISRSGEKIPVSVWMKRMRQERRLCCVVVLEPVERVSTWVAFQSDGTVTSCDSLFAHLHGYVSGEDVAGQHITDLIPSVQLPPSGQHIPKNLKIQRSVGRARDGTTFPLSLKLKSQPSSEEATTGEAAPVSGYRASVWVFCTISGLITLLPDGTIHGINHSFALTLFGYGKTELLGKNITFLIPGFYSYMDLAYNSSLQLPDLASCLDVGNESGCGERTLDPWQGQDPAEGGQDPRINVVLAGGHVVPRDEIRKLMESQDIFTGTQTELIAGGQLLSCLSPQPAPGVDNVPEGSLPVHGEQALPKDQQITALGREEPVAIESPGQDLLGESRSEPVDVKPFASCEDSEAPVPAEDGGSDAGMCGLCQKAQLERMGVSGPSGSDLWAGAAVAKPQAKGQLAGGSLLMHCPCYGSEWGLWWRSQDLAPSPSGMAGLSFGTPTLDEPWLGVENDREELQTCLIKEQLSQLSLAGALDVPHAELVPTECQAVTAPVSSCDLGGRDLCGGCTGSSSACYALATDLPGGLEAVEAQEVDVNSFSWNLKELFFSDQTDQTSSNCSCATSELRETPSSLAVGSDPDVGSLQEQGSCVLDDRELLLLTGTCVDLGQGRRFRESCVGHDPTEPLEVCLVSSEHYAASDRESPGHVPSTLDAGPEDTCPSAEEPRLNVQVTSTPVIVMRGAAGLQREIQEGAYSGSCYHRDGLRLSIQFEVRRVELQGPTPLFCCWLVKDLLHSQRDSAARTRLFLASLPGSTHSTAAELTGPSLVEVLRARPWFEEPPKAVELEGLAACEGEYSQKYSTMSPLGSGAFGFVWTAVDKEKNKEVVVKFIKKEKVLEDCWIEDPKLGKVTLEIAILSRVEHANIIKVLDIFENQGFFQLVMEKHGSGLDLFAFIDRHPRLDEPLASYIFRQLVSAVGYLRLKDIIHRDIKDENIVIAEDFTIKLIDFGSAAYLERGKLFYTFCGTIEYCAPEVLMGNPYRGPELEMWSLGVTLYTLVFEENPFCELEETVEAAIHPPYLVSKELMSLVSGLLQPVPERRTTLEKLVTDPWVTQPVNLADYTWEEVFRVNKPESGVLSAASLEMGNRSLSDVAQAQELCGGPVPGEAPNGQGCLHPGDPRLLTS
Serine/threonine-protein kinase MARK2 (Homo sapiens), sequence (Q7KZI7 whole entry, the tested form may be a part): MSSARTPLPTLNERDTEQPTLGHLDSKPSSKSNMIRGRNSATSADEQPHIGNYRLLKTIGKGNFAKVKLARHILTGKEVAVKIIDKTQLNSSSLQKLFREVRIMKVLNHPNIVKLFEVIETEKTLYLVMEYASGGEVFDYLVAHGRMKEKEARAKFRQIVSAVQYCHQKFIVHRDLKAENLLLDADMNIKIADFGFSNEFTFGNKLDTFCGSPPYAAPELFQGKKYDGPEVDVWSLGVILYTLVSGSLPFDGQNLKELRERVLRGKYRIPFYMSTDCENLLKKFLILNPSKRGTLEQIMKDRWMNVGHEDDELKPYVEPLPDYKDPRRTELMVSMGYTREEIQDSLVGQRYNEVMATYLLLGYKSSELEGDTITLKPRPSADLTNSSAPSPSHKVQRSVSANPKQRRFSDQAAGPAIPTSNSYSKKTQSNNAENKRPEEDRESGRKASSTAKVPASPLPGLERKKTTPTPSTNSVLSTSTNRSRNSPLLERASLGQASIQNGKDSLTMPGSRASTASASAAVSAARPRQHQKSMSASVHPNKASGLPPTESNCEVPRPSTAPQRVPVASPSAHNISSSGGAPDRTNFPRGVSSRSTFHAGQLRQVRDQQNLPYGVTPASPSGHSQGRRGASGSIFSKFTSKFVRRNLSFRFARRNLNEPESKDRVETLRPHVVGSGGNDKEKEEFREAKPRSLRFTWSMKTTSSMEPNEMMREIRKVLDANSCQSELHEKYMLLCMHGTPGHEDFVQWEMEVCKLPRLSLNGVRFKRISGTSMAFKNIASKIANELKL

Row | Structure (SMILES) | inhibition [1] [%] | inhibition [2] [%] | inhibition [3] [%] | inhibition [4] [%] | inhibition [5] [%] | inhibition [6] [%] | inhibition [7] [%] | inhibition [8] [%] | inhibition [9] [%] | inhibition [10] [%] | inhibition [11] [%] | inhibition [12] [%] | inhibition [13] [%] | inhibition [14] [%] | inhibition [15] [%] | inhibition [16] [%] | inhibition [17] [%] | inhibition [18] [%] | inhibition [19] [%] | inhibition [20] [%]
1 | COc1cc(C=NNc2ncnc3c2cnn3Cc2ccccc2)ccc1O | 4.82 | -0.31 | 0.37 | -1.3 | 2.64 | -7.11 | -6.49 | -0.98 | 1.73 | 0.65 | 4.62 | 1.07 | 5.08 | -1.78 | -1.84 | -3.99 | -6 | 0.04 | – | –
2 | COc1cccc(-n2ncc3c(N/N=C/c4ccncc4)ncnc32)c1 | 2.54 | 0.3 | 0.25 | 5.39 | 17.6 | 5.48 | 7.43 | 1.36 | 3.36 | 0.77 | 1.69 | 0.83 | 4.38 | 1.56 | 3.04 | 27.9 | 15.4 | 3.12 | 4.22 | 54
3 | CCn1c(-c2nonc2N)nc2c(C#CC(C)(C)O)ncc(OCC3CCNCC3)c21 | 46.5 | 0.98 | 12.8 | 2.88 | 9.61 | 4.03 | 6.94 | 2.14 | 17.3 | -3.05 | 3.34 | 3.02 | 21 | 1.57 | 2.94 | 18 | 3.58 | 5.26 | 4.3 | 18.4
4 | COc1cc2c(cc1Nc1nc(Nc3ccsc3C(N)=O)c3cc[nH]c3n1)N(C(=O)CN(C)C)CCC2 | 5.44 | 0.93 | 1.03 | 8.54 | 41.3 | -0.5 | -0.53 | 31.3 | 79.8 | 0.47 | 3.29 | 6.22 | 38.3 | 1.1 | 1.23 | -0.04 | -2.92 | 9.46 | -0.68 | 5.93
5 | COc1cccc(COc2cc(-n3cnc4ccccc43)sc2C(N)=O)c1 | -1.4 | 1.11 | 1.08 | 2.26 | 3.47 | 1.62 | 0.45 | 0.5 | 0.84 | 0.51 | 1.31 | 0.12 | 0.33 | 0.16 | -0.81 | 3.4 | -0.88 | -1.18 | -0.86 | -4.75
6 | Cc1cc(-c2ccco2)cc(C)c1/C=C/c1cncc(-c2nn[nH]n2)c1 | -0.28 | 1.32 | 1.25 | 3.4 | 4.41 | 1.33 | 1.22 | 0.14 | 1.06 | 0.57 | 1.49 | 0.12 | 1.83 | 0.41 | 0.28 | 6.77 | -2.65 | 0.36 | -0.49 | 0.13
7 | NS(=O)(=O)c1ccc(N/C=C2\C(=O)Nc3ccc4ncsc4c32)cc1 | 34.6 | -0.28 | 0.4 | 15.2 | 47.6 | 7.45 | 19.8 | 1.16 | 4.82 | 0.27 | 1.21 | 0.54 | 4.12 | 2.27 | 7.16 | 21 | 9 | 10.7 | 2.12 | 25.8
8 | Nc1nonc1-c1nc2cnccc2n1C1CCCCC1 | 21.9 | 1.01 | 12.9 | -3.58 | 8.25 | -4.48 | -2.24 | 29.8 | 79.2 | 5.24 | 37.5 | 11.4 | 56.9 | -0.83 | -1.13 | -3.76 | -6.25 | 3.95 | -4.72 | 9.23
9 | CCn1c(-c2nonc2N)nc2c(C#CC(C)(C)O)nc(O[C@@H](CN)c3ccccc3)cc21 | 90.5 | 0.53 | 15.9 | 1.61 | 12.3 | -3.09 | -0.93 | 4.64 | 35.2 | 2.45 | 20.6 | 4.66 | 39 | -0.85 | -1.11 | 8.3 | -0.81 | 20.9 | -0.97 | 14.8
10 | NS(=O)(=O)c1ccc(-c2ccc3c(NC(=O)C4CC4)n[nH]c3c2)cc1 | 2.59 | 0.57 | -1.27 | -3.09 | 3.54 | 2.77 | 0 | 1.16 | 0.95 | -0.15 | 0.28 | -0.26 | -1.81 | 0.51 | 0.89 | 3.27 | 1.79 | 5.3 | 5.15 | 8.87
11 | NC(=O)c1sc(-n2cnc3cc(C(F)(F)F)ccc32)cc1OCc1ccccc1Br | 2.11 | 1.33 | 0.96 | 0.3 | 5.87 | 2.5 | 3.01 | 1.18 | 1.5 | -0.35 | 1.16 | 1.55 | 2.84 | 0.86 | 0.76 | 1.7 | -0.18 | 0.98 | 6.45 | 3.79
12 | Fc1ccc(-c2ncn(C3CCNCC3)c2-c2ccnc(Oc3ccccc3)n2)cc1 | -1.83 | 0.55 | -1 | 3.99 | 2.25 | 1.69 | 1.14 | -1.15 | -0.11 | -3.22 | -3.69 | -0.25 | -0.02 | 0.89 | 1.1 | 8.86 | -0.18 | 0.83 | 2.14 | 7.64
13 | CCn1c(-c2nonc2N)nc2c(C#CC(C)(C)O)ncc(OC[C@@H]3CCCN3)c21 | 51.9 | 0.57 | 7.61 | 1.02 | 2.21 | 1.45 | 1.65 | 1.6 | 7.63 | 1.1 | 7.09 | 1.81 | 10.1 | 0.11 | 0.32 | 4.19 | -4.09 | 5.1 | 1.03 | 6.59
14 | CCn1c(-c2nonc2N)nc2c(C#CCN)ncc(OCCCN)c21 | 10.1 | 1.4 | 16.9 | 3.15 | 5.73 | -1.7 | 4.75 | 4.76 | 36 | 3.26 | 5.54 | 9.18 | 33 | -1.32 | 1.09 | -7.22 | -2.87 | -0.18 | -4.16 | -1.04
